Results reported in paper PMC4336329 (PLoS ONE, 2015).
The campaign covered roughly 310,000 compounds. About 14,000 (4.5%) showed an effect of 50% or more. Effects have a minus sign here. For the sample, strong results were picked, then their nearest neighbours and some compounds at random.

The compounds below were run against human ether-à-go-go-related gene (hERG) potassium channel (human, UniProt Q12809) (assay: primary screen, population patch clamp on CHO cells stably expressing hERG; higher = less effect of the substance).
Chain of human ether-à-go-go-related gene (hERG) potassium channel (Q12809 whole entry, looked up): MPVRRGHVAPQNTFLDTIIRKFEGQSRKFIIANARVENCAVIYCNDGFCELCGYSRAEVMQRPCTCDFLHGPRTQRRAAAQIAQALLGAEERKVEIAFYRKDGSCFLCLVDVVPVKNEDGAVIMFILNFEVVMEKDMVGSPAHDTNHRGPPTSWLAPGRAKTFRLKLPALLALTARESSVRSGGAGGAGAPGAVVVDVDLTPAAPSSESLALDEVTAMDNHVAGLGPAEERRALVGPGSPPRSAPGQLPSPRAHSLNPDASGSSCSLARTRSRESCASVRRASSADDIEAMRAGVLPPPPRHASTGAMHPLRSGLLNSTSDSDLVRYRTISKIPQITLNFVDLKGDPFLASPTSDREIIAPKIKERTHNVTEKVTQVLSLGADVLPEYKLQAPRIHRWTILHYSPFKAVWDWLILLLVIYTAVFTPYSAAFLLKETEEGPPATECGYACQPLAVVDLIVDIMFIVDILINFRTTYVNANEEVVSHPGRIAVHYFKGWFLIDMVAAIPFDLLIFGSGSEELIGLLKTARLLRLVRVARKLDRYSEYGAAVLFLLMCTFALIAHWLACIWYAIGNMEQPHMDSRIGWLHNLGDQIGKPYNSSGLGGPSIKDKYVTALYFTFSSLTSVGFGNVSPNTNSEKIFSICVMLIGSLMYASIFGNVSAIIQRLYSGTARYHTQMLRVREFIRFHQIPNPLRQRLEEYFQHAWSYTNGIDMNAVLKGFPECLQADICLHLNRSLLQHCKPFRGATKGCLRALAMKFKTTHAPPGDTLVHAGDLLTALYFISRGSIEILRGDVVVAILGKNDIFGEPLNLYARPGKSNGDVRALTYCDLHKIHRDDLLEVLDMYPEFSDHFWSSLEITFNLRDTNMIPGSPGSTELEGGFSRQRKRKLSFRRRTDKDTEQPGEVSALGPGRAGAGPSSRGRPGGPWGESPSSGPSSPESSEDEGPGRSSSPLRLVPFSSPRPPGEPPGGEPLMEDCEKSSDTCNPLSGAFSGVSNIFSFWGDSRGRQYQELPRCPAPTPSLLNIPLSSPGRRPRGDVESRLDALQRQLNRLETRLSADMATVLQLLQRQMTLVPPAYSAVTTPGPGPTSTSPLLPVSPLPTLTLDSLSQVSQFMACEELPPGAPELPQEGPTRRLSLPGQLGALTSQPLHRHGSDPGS
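Also: peak tail current of the secondary pulse compared with the same well before compound.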

Point of comparison: CC(C)Oc1ccccc1/C=N/NC(=O)C1CC1, “hERG current change (%, negative = inhibition) at 10uM” value 7.57%. Against it:
- COc1ccccc1Cn1c(=O)c2ccccc2n2c(SCc3csc(C)n3)nnc12 — lower, -6.34%
- CC1=C(C)CC(C(=O)NNC(=O)c2cccc(Cl)c2)C(C(=O)O)C1 (centres unmarked) — higher, 12.3%
- Cc1ccccc1C(=O)Nc1ccc(C(=O)N/N=C/c2ccc(O)c(Br)c2)cc1 — lower, -2.99%
- CNC(=O)c1[nH]cnc1C(=O)N[C@@H](CC(C)C)C(=O)OCc1ccccc1 — lower, -58.2%
- CC(C)C[C@H](NC(=O)c1nc[nH]c1C(=O)N[C@@H](CC(C)C)C(=O)OCc1ccccc1)C(=O)OCc1ccccc1 — higher, 16.2%
- CC(C)C[C@H](NC(=O)c1[nH]cnc1C(=O)N[C@@H](Cc1ccccc1)C(=O)OCc1ccccc1)C(=O)OCc1ccccc1 — higher, 21.6%
- CC1(C)C(C=C(Cl)Cl)C1C(=O)Nc1ccc([N+](=O)[O-])cc1 (centres unmarked) — higher, 18.9%
- O=C(COc1ccc(/C=N/NC(=O)C(=O)N2CCCCC2)cc1)Nc1ccccc1Cl — higher, 15.9%
- O=C(C1CCCN(S(=O)(=O)c2ccc([N+](=O)[O-])cc2)C1)N1CCCCC1 (centres unmarked) — lower, -62%
- O=C(C1CCCN(S(=O)(=O)c2ccc(F)cc2)C1)N1CCCCCC1 (centres unmarked) — lower, -24%
- O=C(C1CCCN(S(=O)(=O)c2ccc(F)cc2)C1)N1CCCCC1 (centres unmarked) — lower, 6.09%
- O=C(C1CCCCC1)N1CCN(S(=O)(=O)c2cccc([N+](=O)[O-])c2)CC1 — lower, -13.1%
- O=C(C1CCC1)N1CCN(S(=O)(=O)c2ccc([N+](=O)[O-])cc2)CC1 — lower, -62.6%
- O=C(C1CCC1)N1CCN(S(=O)(=O)c2ccc(F)cc2)CC1 — higher, 11.4%
- COc1ccc2oc(C(=O)N3CCc4ccccc43)c(C)c2c1 — higher, 15.1%
- Cc1cccc(S(=O)(=O)NCCC(=O)OC(C)C(=O)NC(=O)NC2CCCCC2)c1 (centres unmarked) — lower, -20.8%
- Cc1nn(C)c(Oc2cccc(Cl)c2)c1C#N — higher, 8.31%
- Cc1nc(N(C)Cc2ccccc2)c2nnn(Cc3ccccc3)c2n1 — lower, -37.9%
- COc1ccc(CCC(=O)Nc2ccc(S(=O)(=O)N3CCCC3)cc2)cc1OC — lower, -11.8%
- CCC1(Cc2ccccc2)NC(=O)c2ccccc2O1 (centres unmarked) — lower, 2.36%
- CC(C)N(CCn1cnc2c([nH]c3ccccc32)c1=O)C(C)C — lower, -68.1%
- O=c1c2[nH]c3cccc(Cl)c3c2ncn1CCN1CCCCC1 — lower, -21.9%
- COc1cc2[nH]c3c(=O)n(CCN(C(C)C)C(C)C)cnc3c2cc1OC — lower, -13.3%
- CCN1CCCC1Cn1cnc2c([nH]c3ccc(Cl)cc32)c1=O (centres unmarked) — lower, -76.5%
- Cc1ccc2[nH]c3c(=O)n(CCN4CCOCC4)cnc3c2c1 — lower, -17.5%
- CCN1CCCC1Cn1cnc2c([nH]c3ccc(C)cc32)c1=O (centres unmarked) — lower, -70%
- Cc1ccc2[nH]c3c(=O)n(Cc4ccncc4)cnc3c2c1 — lower, 4.77%
- CCN1CCCC1Cn1cnc2c([nH]c3cccc(Cl)c32)c1=O (centres unmarked) — lower, -67.2%
- O=c1c2[nH]c3ccc(F)cc3c2ncn1CC1CCCO1 (centres unmarked) — lower, -16%
- CCCCn1cnc2c([nH]c3ccccc32)c1=O — higher, 15.7%
- O=c1c2[nH]c3cccc(Cl)c3c2ncn1CC1CCCO1 (centres unmarked) — lower, -9.51%
- Cc1ccc2[nH]c3c(=O)n(CCN4CCNCC4)cnc3c2c1 — lower, 7.36%
- Cc1nn(C)c(C(=O)N/N=C/c2ccccn2)c1[N+](=O)[O-] — higher, 21.3%
- CCCNC(=O)NC(C)C12CC3CC(CC(C3)C1)C2 (centres unmarked) — lower, -12.6%
- COC(=O)c1cc(COC(=O)c2nc3nccc(C)n3n2)oc1C — higher, 15.7%
- Cc1cc(C(=O)OCC(=O)NC2CCCCC2)c(C)o1 — higher, 9.12%
- Cc1ccc(NC(=O)CSCC(=O)N2CCN(c3cccc(C(F)(F)F)c3)CC2)cc1 — lower, -13%
- Cc1ccc(NC(=O)c2cccc3c2-c2ccccc2C3=O)cc1C — lower, -9.58%
- CCC1CCCN1Cn1cnc2c([nH]c3ccc(C)cc32)c1=O (centres unmarked) — lower, -67.1%
- O=c1c2[nH]c3ccc(F)cc3c2ncn1CCCN1CCOCC1 — lower, -31.3%
- CCC1CCCN1Cn1cnc2c([nH]c3ccc(Cl)cc32)c1=O (centres unmarked) — lower, -71.5%
- O=C1CCCN1CCCNc1ncnc2c1[nH]c1ccc(Cl)cc12 — lower, -29.4%
- O=c1c2[nH]c3ccccc3c2ncn1CCN1CCNCC1 — lower, 4.97%
- Cc1ccc2[nH]c3c(=O)n(CCCN4CCN(C)CC4)cnc3c2c1 — lower, -37%
- O=c1c2[nH]c3ccc(F)cc3c2ncn1CCN1CCOCC1 — lower, -41.1%
- O=c1c2[nH]c3ccc(F)cc3c2ncn1CCN1CCN(Cc2ccccc2)CC1 — lower, -63.2%
- O=c1c2[nH]c3ccccc3c2ncn1CCN1CCOCC1 — lower, 4.87%
- CCC1CCCN1Cn1cnc2c([nH]c3ccccc32)c1=O (centres unmarked) — lower, -62.1%
- Cc1ccc2[nH]c3c(=O)n(CCC4=CCCCC4)cnc3c2c1 — lower, 4.95%
- Cc1ccc2[nH]c3c(=O)n(CCCN4CCOCC4)cnc3c2c1 — lower, -17.8%
- O=c1[nH]nc(-c2ccc(NCCCO)c([N+](=O)[O-])c2)c2ccccc12 — lower, -9.98%
- O=C(CSc1nnc(NC(=O)C2CC2)s1)NCc1ccco1 — lower, -4.21%
- COc1cc(/C=N\NC(=O)c2ccc(C)nc2)ccc1OC(=O)c1ccc2c(c1)OCO2 — lower, -7.08%
- Cc1cccc(CNc2ccc(C(CC(N)=O)NC(=O)Cc3cccc4ccccc34)cc2[N+](=O)[O-])c1 (centres unmarked) — lower, 7.02%
- Cc1ccn2cc(-c3cccc(NC(=O)c4cccs4)c3)nc2c1 — lower, -48.7%
- O=c1c2[nH]c3ccccc3c2ncn1CCN1CCCCC1 — lower, -45.6%
- O=c1c2[nH]c3ccc(Cl)cc3c2ncn1CCN1CCCCC1 — lower, -68%
- COc1cc2[nH]c3c(=O)n(CCN4CCCCC4)cnc3c2cc1OC — lower, 6.02%
- Cc1ccc(S(=O)(=O)N(C)CC(=O)Nc2ccccc2)cc1 — lower, -20%
- COc1cccc(CC(=O)OCC(=O)NC2(C#N)CCCCC2)c1 — higher, 16.5%
- Cc1nnc(NC(=O)CCSc2ccccc2)s1 — lower, 1.73%
- COC(=O)C1CCN(C(=O)COC(=O)c2n[nH]c3ccccc23)CC1 — higher, 10.8%
- COc1cccc(OCc2cc(C(=O)NC(C)c3cnn(C)c3C)no2)c1 (centres unmarked) — lower, -2.65%
- Cc1c(C(C)NC(=O)c2cc(COc3cccc4cnccc34)on2)cnn1C (centres unmarked) — lower, -55.6%
- Cc1nn(C)cc1C(C)NC(=O)c1cc(COc2cccc3cnccc23)on1 (centres unmarked) — higher, 13.9%
- Cc1ccc(C)c(NC(=O)NNC(=O)c2ccc3ccccc3c2O)c1 — higher, 11.4%
- O=C(c1cn(Cc2ccccc2)nc1-c1cccnc1)N1CCN(Cc2ccccc2)CC1 — lower, -33.5%
- O=C(O)/C=C/c1cn(Cc2ccccc2)nc1-c1cccnc1 — higher, 12%
- CC(=O)c1ccc(N2CCN(C(=O)c3cn(Cc4ccccc4)nc3-c3cccnc3)CC2)c(F)c1 — lower, -50.2%
- O=C(c1cn(Cc2ccccc2)nc1-c1cccnc1)N1CCN(Cc2c(F)cccc2Cl)CC1 — lower, -4.33%
- N#Cc1ccc(CN2CCN(C(=O)c3cn(Cc4ccccc4)nc3-c3cccnc3)CC2)cc1 — lower, -72.9%
- COc1cccc(N2CCN(C(=O)c3cn(Cc4ccccc4)nc3-c3cccnc3)CC2)c1 — lower, -12.9%
- COCCOC(=O)/C(C#N)=C/c1cn(Cc2ccccc2)nc1-c1cccnc1 — lower, -67.1%
- O=Cc1cn(Cc2ccccc2)nc1-c1cccnc1 — lower, 7.48%
- COc1ccc(N2CCN(C(=O)c3cn(Cc4ccccc4)nc3-c3cccnc3)CC2)cc1 — lower, -33.3%
- CCc1nnc(NC(=O)CSc2nc3c(c(=O)n2C)SC(C)C3)s1 (centres unmarked) — lower, -2.54%
- CCCCOC(=O)c1ccc(NC(=O)c2ocnc2C)cc1 — lower, -8.8%
- O=C(OC(C(=O)NCc1ccco1)c1ccc(Cl)cc1)c1cccs1 (centres unmarked) — higher, 17.6%
- Cl.OCCNc1nc(N2CCN(Cc3ccccc3)CC2)nc2ccccc12 — lower, -68.3%
- Cl.c1ccc(CN2CCN(c3nc(N4CCOCC4)c4ccccc4n3)CC2)cc1 — lower, -70.3%
- Cl.OCCN1CCN(c2nc(NCc3ccco3)c3ccccc3n2)CC1 — lower, -75.3%
- Cc1ccc(OCCN2CCN(c3nc(NCc4ccco4)c4ccccc4n3)CC2)cc1 — lower, -62.6%
- Cc1ccc(-c2nc(NCc3ccco3)c3ccccc3n2)cc1 — lower, 4.65%
- Cl.c1ccc2c(N3CCOCC3)nc(N3CCOCC3)nc2c1 — lower, -19.4%
- Cc1cccc(Nc2nc(NCc3ccco3)c3ccccc3n2)c1.Cl — lower, -12.2%
- CCN(CC)c1nc(N2CCOCC2)nc2ccccc12.Cl — lower, -48.3%
- CCN1CCN(c2nc(NCCO)c3ccccc3n2)CC1.Cl — lower, -16.7%
- O=C(NCCO)c1nc(NCCO)c2ccccc2n1 — higher, 10.3%
